Results taken from PubChem BioAssay AID720518 (National Center for Advancing Translational Sciences (NCATS), 2013).
Inconclusive results are not listed. A call without a number means that no potency is given here. The source made the active and inactive calls. Calls follow the shape of the full dose curve.

Assay: qHTS for Inhibitors of Cell Surface uPA Generation: Wild-type Protective Antigen (WT-PrAg) Counterscreen for Cherry-picked Compounds
Settings: cells, WT protective antigen toxicity counterscreen; series mostly up to 115 µM

| Structure (SMILES) | Potency |
| --- | --- |
| CCn1c(=O)cc(C(=O)OC)sc1=Nc1ccc(F)c(F)c1 | inactive |
| C=CCn1c(SCCN2C(=O)c3ccccc3C2=O)nc2scc(-c3ccc(F)cc3)c2c1=O | inactive |
| CN(C)CCNC(=O)Nc1ccc([N+](=O)[O-])cc1 | inactive |
| COc1ccc(N2CC(C(=O)Nc3nnc(SCCC4OCCO4)s3)CC2=O)cc1 (stereo not given) | inactive |
| O=C(NCc1ccc(F)cc1)c1cc(S(=O)(=O)N2CCCCC2)ccc1N1CCOCC1 | inactive |
| CN(Cc1ccc(C(C)(C)C)cc1)C(=O)Cc1ccc(S(=O)(=O)N2CCOCC2)s1 | inactive |
| O=C(Nc1ccc2c(c1)CCC2)Nc1ccc2c(c1)OCO2 | inactive |
| CC(=O)Nc1ccc(OS(=O)(=O)c2c(C)cc(C)cc2C)cc1 | inactive |
| CCOc1ccccc1CN1CCCC(CNS(=O)(=O)c2ccc(OC)cc2)C1 (stereo not given) | inactive |
| COc1ccccc1N1CCN(C2CC(=O)N(c3ccccc3)C2=O)CC1 (stereo not given) | inactive |
| Cc1cc(OC(C)C(=O)NCc2ccccn2)c2c(C)cc(=O)oc2c1 (stereo not given) | inactive |
| O=c1[nH]c(SCc2cccc(Cl)c2)nc2ccccc12 | inactive |
| CCCCn1c(C2CCCCC2)nc2cc3[nH]c(=O)c(C(C)C)nc3cc21 | inactive |
| COc1ccc(C(C(=O)NC2CCCC2)N(C(=O)c2ccoc2C)c2ccc(C)c(C)c2)cc1 (stereo not given) | inactive |
| Cc1ccc(NC(=O)CS(=O)Cc2nc(-c3ccc(C)cc3)oc2C)cc1 (stereo not given) | inactive |
| C[n+]1c2cc(N)ccc2cc2ccc(N)cc21 | inactive |
| CN(C)S(=O)(=O)c1ccc(NC(=O)COC(=O)CC2CC3CCC2C3)cc1 (stereo not given) | inactive |
| Cc1ccc(C(=O)COc2cc(O)c3c(=O)cc(-c4ccccc4)oc3c2)cc1 | inactive |
| CCOc1ccc(NS(=O)(=O)c2ccc(C(=O)N3CCC3)cc2)cc1 | inactive |
| CCOC(=O)CC(=O)CSc1nc2c(C)c(C)ccc2cc1C | inactive |

| Structure (SMILES) | Potency |
| --- | --- |
| CC(=O)Nc1sc(C)c(C)c1C(=O)OCC(=O)NC(C)c1ccccc1 (stereo not given) | inactive |
| Cc1cc2[nH]c(=O)c(=O)[nH]c2cc1S(=O)(=O)NC1CCC(C)CC1 (stereo not given) | inactive |
| Cc1ccccc1O | inactive |
| O=S(=O)(c1ccc2nc(N3CCN(c4ccccc4)CC3)ccc2c1)N1CCCCC1 | inactive |
| CN(CC(=O)N(C)CC(=O)Nc1c(Cl)cccc1Cl)Cc1ccccc1F | inactive |
| COc1ncnc(NS(=O)(=O)c2ccc(N)cc2)c1OC | inactive |
| Cc1[nH]c2ccccc2c1C(=O)C(C)OC(=O)c1ccccc1NCCO (stereo not given) | inactive |
| COc1ccc(N(CN2C(=O)c3ccccc3C2=O)C(=O)C(C)C)cc1 | inactive |
| CN(c1ccccc1)S(=O)(=O)c1ccc(C(=O)Nc2nnc(C3CC3)o2)cc1 | inactive |
| CCN1CCN(Cc2ccc(NC(=O)c3cc(NC(=O)c4cncc(-c5cccs5)c4)cc(OC)c3)cc2C(F)(F)F)CC1 | inactive |
| CCC1=NN(C(=O)C(=O)Nc2ccc(OC)cc2)C(O)(C(F)(F)F)C1 (stereo not given) | inactive |
| CCc1ccc(N2CC(C(=O)Nc3ccc4c(c3)OCO4)CC2=O)cc1 (stereo not given) | inactive |
| CC(C(=O)Nc1nccs1)c1ccc([N+](=O)[O-])cc1 (stereo not given) | inactive |
| COc1ccc(C)cc1NC(=O)CSCc1cc(=O)n2c(C)csc2n1 | inactive |
| COc1ccccc1N=Nc1c(C)[nH]n(-c2ccccc2)c1=O | inactive |
| Cc1ccc(-n2ncc(C(=O)NC3CC3)c2C2CCN(C(=O)OC(C)(C)C)CC2)cc1 | inactive |
| Cc1ccn(CCC(=O)N2CCc3ccccc32)n1 | inactive |
| Cc1ccsc1/C=C(\C#N)C(=O)NC1CCS(=O)(=O)C1 (stereo not given) | inactive |
| COc1ccc(Nc2nc(-c3ccccc3)c(C(=O)Nc3cccnc3)s2)cc1 | inactive |
| CCOC(=O)c1c(NC(=S)NC)sc2c1CCCC2 | inactive |
